The list is not random: actives were taken first. Their share in the collection is about 3.7%.
A549 viability: A549 cytotoxicity, counter-screen for Nrf2 inhibitors | A549 ARE-Fluc cells, CellTiter-Fluor viability, 18-24 h | 0.16% of 390,000 active | Potency, µM (titrated, usually from 46 µM), for inactives: at the highest dose activity change, negative = cytotoxicity, usual class: inhibitors; also: % is scaled to controls: 0 for no effect and ±100 for the full control effect
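A549 ARE-Fluc cells in 5% FBS OPTI-MEM, 5000 cells/well, rested 2 h then exposed to compounds in concentration-response for 18-24 h at 37 °C. Viability by CellTiter-Fluor fluorescence (Ex 405/Em 525) after 30 min; luciferase luminescence (BugLite, 15 min, RT) read afterwards.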
Nrf2 ARE act: activates Nrf2 signaling | AREc32 ARE-luciferase reporter (MCF7-derived line), luminescence, 24 h | Potency, µM (top dose mostly 46.1 µM), without a hit: at the top dose activation, most hits filed as activators | 0.31% of 410,000 active | AID 624171; also: % of control where 0% means no effect; nearly all actives have a fitted effect of over 65% in size
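Reporter line AREc32 (ARE-Fluc), seeded overnight in OPTI-MEM with 5% FBS; compound pin-transferred, 24 hr at 37 deg C, 5% CO2; luminescent read-out.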
Nrf2 block: inhibitors of Nrf2 signaling | A549 ARE-Fluc reporter, luciferase luminescence, 18-24 h | AID 504444 | 2.1% of 360,000 active | Potency, µM (highest dose often 46 µM), for inactives: top-dose activity change, negative = inhibition, hits mostly inhibitors; also: % is scaled to controls: 0 for no effect and ±100 for the full control effect; nearly all actives have a fitted effect of over 60% in size
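Two sequential reads on A549 ARE_Fluc cells exposed to compound for 18-24 h: a CellTiter-Fluor fluorescence read for viability, then a luciferase luminescence read for Nrf2/ARE activity.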
ELG1 repair inh: blocks ELG1-dependent DNA repair in HEK293T cells; HEK293T ELG1-luciferase reporter, luminescence, 16 h; DNA damage induced by 5-fluorouridine; Potency, µM (highest dose often 46.1 µM), inactives show top-dose activity change, negative = inhibition, most hits filed as inhibitors; 2.3% of 330,000 active; also: % is scaled to controls: 0 for no effect and ±100 for the full control effect; nearly all actives have a fitted effect of over 55% in size
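Luminescence from the luciferase reporter, measured 30 min after ONE-Glo reagent at room temperature, was the read-out. Beforehand, 2,000 cells per well were exposed for 16 hr at 37 °C to 5-fluorouridine together with compound or vehicle.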
ELG1 FLuc counter: luciferase inhibition in cell-free luciferin readout for ELG1 hits; shares compounds with ELG1 repair inh; cell-free firefly luciferase luminescence counter-screen, ViewLux; Potency, µM (doses to about 46.1 µM), inactives show at the highest dose activity change, negative = inhibition, hits mostly inhibitors; 3% of 350 active; AID 624247; also: % is scaled to controls: 0 for no effect and ±100 for the full control effect
ELG1-Luc inh: confirmation of human ELG1-dependent DNA repair inhibitors | Potency, µM (titrated, usually from 46.1 µM), without a hit: at the highest dose activity change, negative = inhibition, usual class: inhibitors | AID 624248 | shares compounds with ELG1 repair inh | 68% of 670 active | HEK293T ELG1-luciferase levels, luminescence; cells co-treated with 5-fluorouridine; also: % is scaled to controls: 0 for no effect and ±100 for the full control effect; nearly all actives have a fitted effect of over 55% in size
Target sequence (Q96QE3 whole entry, looked up): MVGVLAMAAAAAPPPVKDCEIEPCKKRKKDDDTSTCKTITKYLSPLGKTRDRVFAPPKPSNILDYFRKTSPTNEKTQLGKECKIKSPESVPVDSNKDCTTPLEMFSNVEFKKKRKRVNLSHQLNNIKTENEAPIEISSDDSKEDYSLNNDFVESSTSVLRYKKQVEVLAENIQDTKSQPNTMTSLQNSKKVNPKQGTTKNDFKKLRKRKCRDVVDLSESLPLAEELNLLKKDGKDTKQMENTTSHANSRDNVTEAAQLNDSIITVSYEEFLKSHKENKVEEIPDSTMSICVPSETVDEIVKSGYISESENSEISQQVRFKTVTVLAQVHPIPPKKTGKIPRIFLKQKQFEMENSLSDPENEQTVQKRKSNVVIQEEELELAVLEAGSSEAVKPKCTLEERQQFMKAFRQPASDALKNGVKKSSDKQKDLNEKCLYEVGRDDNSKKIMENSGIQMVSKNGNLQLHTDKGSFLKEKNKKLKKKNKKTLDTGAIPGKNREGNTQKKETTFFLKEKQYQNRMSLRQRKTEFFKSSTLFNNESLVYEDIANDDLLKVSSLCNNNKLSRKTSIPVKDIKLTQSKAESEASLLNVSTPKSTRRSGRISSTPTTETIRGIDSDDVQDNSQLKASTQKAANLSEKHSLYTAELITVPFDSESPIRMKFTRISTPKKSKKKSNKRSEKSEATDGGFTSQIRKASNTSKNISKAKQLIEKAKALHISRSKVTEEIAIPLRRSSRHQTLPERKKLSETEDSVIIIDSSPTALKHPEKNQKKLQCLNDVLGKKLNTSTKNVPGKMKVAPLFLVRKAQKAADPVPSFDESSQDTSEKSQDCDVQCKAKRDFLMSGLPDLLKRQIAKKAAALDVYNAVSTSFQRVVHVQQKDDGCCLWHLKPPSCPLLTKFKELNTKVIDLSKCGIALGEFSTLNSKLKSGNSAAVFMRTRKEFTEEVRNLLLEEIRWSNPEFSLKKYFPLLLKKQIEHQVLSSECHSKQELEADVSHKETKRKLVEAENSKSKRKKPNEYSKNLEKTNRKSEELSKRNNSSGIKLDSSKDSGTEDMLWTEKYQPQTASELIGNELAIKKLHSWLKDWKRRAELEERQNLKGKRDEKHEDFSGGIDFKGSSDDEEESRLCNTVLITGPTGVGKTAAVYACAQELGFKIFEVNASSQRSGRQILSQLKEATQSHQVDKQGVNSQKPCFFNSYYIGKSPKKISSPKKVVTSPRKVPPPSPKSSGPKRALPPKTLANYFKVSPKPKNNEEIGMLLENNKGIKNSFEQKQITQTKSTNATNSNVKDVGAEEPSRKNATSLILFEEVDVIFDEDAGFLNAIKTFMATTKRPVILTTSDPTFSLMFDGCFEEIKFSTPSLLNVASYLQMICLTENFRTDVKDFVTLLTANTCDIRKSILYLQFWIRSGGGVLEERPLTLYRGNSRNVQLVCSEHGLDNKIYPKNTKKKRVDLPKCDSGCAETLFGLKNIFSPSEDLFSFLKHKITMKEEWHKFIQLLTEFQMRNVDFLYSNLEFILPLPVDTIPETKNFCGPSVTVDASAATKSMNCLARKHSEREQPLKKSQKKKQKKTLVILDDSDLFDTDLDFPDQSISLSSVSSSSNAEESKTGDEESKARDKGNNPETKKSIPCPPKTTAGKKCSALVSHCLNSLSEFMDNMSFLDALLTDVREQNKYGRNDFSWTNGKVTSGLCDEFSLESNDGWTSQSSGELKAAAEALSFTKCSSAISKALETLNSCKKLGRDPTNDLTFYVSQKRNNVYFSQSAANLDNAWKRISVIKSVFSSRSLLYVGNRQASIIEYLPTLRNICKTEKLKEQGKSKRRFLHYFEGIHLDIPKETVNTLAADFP
ELG1 MMS Luc: MMS-stimulated human ELG1 repair inhibition, confirmed. shares compounds with ELG1 repair inh. Potency, µM (top dose mostly 46.1 µM), without a hit: top-dose activity change, negative = inhibition, actives largely listed as inhibitors. AID 624249. 53% of 670 active. HEK293T luciferase-tagged ELG1 level, MMS stimulated; also: % is scaled to controls: 0 for no effect and ±100 for the full control effect; nearly all actives have a fitted effect of over 60% in size
ELG1 5-FU: confirmation of ELG1 repair inhibitors: viability with 5FU; shares compounds with ELG1 repair inh; Potency, µM (highest dose often 46.1 µM), without a hit: top-dose activity change, negative = viability loss, actives largely listed as cytotoxic; 670 tested, under 10 active; cell viability with 5-FU, ELG1-dependent repair;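 also: ELG1-luc HEK293T cells cotreated with 5-fluorouridine at 10 µM final; viability measured 16 h after compound addition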
ELG1 MMS viab: confirmation of ELG1 repair inhibitors: viability with MMS; shares compounds with ELG1 repair inh; Cell viability with MMS, ELG1-dependent DNA repair; Potency, µM (doses to about 46.1 µM), inactives show at the highest dose activity change, negative = viability loss, actives largely listed as cytotoxic; 33% of 670 active; AID 624251;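 also: ELG1-luc HEK293T cells co-treated with 10 µM MMS; viability read 16 h after compound addition; % is scaled to controls: 0 for no effect and ±100 for the full control effect; nearly all actives have a fitted effect of over 60% in size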
Cell viab unstim: affects unstimulated cell viability, ELG1 hit counter-screen; cell viability counter-screen, unstimulated, luminescence; AID 624252; 8% of 900 active; shares compounds with ELG1 repair inh; Potency, µM (titrated, usually from 45.9 µM), for inactives: at the top dose activity change, negative = loss of viability, actives largely listed as cytotoxic;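 also: compound exposure lasted 16 hours before reading; % is scaled to controls: 0 for no effect and ±100 for the full control effect; nearly all actives have a fitted effect of over 55% in size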
FLuc biochem: inhibits purified firefly luciferase, counter-screen for ELG1 hits. 10% of 350 active. shares compounds with ELG1 repair inh. Potency, µM (titrated, usually from 57.5 µM), for inactives: at the highest dose activity, negative = inhibition, usual class: inhibitors. purified firefly luciferase, luminescence counter-screen. AID 624253; also: % is scaled to controls: 0 for no effect and ±100 for the full control effect
* = called active by the depositor; ? = inconclusive; . = not tested or not shown; [ ] = dose if it differs, or a comment. Calls follow the shape of the dose curve; as a rule, active = well fitted curve in the direction sought with a large enough effect; inconclusive = small, poorly fitted or top-dose-only effect, or another doubt; inactive = no such curve, though single readings can be large; an effect the other way counts as inactive or inconclusive. Potency is read from the fitted curve at half-maximal effect.

SMILES | A549 viability | Nrf2 ARE act | Nrf2 block | ELG1 repair inh | ELG1-Luc inh | ELG1 MMS Luc | ELG1 5-FU | ELG1 MMS viab | Cell viab unstim | others
Cc1cc(C)cc(NC(=O)CSc2nnc(CNC(=O)c3c(F)cccc3Cl)o2)c1 | 0% | 5% | ? | . | . | . | . | . | .
Nc1ncc([N+](=O)[O-])c(N2CCCCCC2)n1 | 0% | -1% | ? | 2.3µM* | 4.4µM* | 13µM* | -14% | -1% | -13%
COc1ccc(/C=N/n2c(N)c(S(=O)(=O)c3cccs3)c3nc4ccccc4nc32)cc1OC | -13% | -1% | ? | 2.6µM* | 3.1µM* | 16% | ? | -1% | -5%
COCCn1c(C)cc(C(=O)COC(=O)c2cccnc2SC)c1C | 9% | 0% | ? | ? | . | . | . | . | ? | ELG1 FLuc counter=118%;FLuc biochem=0.52µM*
Cc1nc2c(c(=O)n1CCC1=CCCCC1)c1nc3ccccc3nc1n2/N=C/c1ccccc1 | . | 1% | ? | ? | . | . | . | . | .
CN(C)c1ccc(C(=O)OCC(=O)c2ccc[nH]2)cc1 | 0% | 1% | ? | ? | . | . | . | . | -11%
Nc1ncnc2c1c(I)cn2C1OC(CO)C(O)C1O (configuration not stated) | . | . | . | . | 0.4µM* | 1µM* | 18% | ? | -8% | ELG1 FLuc counter=?;FLuc biochem=5%
COc1ccc(CCNC(=O)CN2c3cccc4cccc(c34)S2(=O)=O)cc1OC | 8% | -1% | 5% | 2.6µM* | ? | 20% | ? | -1% | ?
COc1cc(C(=O)NC(=S)Nc2ccccc2N2CCCC2)cc(OC)c1OC | -16% | 6% | 18µM* | 2.6µM* | 4µM* | -19% | ? | 10% | ?
O=C(CSc1nc2ccccc2o1)Nc1ccccc1N1CCCCCC1 | -14% | 3% | ? | 3% | . | . | . | . | -20% | ELG1 FLuc counter=4%;FLuc biochem=-8%
CCCN(CCC)c1ncnc2nc[nH]c12 | -1% | -1% | ? | 1.6µM* | 4.4µM* | ? | -4% | 10% | -4%
c1ccc(CCc2nn3c(-c4ccncc4)nnc3s2)cc1 | -7% | 0% | ? | 2.6µM* | 5µM* | ? | 3% | -1% | -4%
Cc1ccc2c(c1)C/C(=C/c1ccc(N(C)C)cc1)C2=O | . | . | . | . | . | . | . | . | 0%
N#Cc1c(N)nc(SCC(=O)OCc2ccccc2)c(C#N)c1-c1ccco1 | 10% | 8% | -10% | 2% | . | . | . | . | .
CC(C=CC(O)=C1C(=O)CNC1=O)=C[C@@H](C)C1OC2(C)OC(C(=O)C3O[C@@]32C)C1C (some centres not stated) | . | 0% | . | . | . | . | . | . | .
COC(=O)c1ccc(CN2C(=O)NC(Cc3c[nH]c4ccccc34)C2=O)cc1 (configuration not stated) | 3% | 3% | 1% | 27% | . | . | . | . | .
COc1ccc(Cn2c(C(=O)O)c(CNCc3cccs3)c3ccc(C)cc32)cc1 | ? | 6% | -22% | . | . | . | . | . | .
COc1ccc(-c2cn(Cc3ccc(C(=O)c4ccccc4)cc3)nn2)cc1 | 4% | 6% | ? | ? | . | . | . | . | ?
CN(C)CCN(Cc1cc2cc3c(cc2[nH]c1=O)OCO3)C(=S)NCc1ccco1 | 0% | 0% | -1% | 1% | . | . | . | . | .
COc1ccc(C(=O)O)cc1COc1ccc(NC(C)=O)cc1 | -1% | . | 8% | . | . | . | . | . | .
Cc1nn(-c2ccccc2)c2c1C(O)n1c(nc3ccccc31)S2 (configuration not stated) | 4% | 10% | -1% | 2.6µM* | 16µM* | 11µM* | ? | 25µM* | ?
CC(NC(=O)CNC(=O)c1ccco1)c1ccccc1 (configuration not stated) | 3% | 0% | -9% | -2% | . | . | . | . | .
CN(CC(=O)Nc1ccc(Cl)cc1)C(=O)c1ccc(N2CCCC2=O)cc1 | 8% | 4% | 6% | ? | . | . | . | . | .
O=C(NCc1ccco1)C(c1ccncc1)N(C(=O)Cc1cccs1)c1ccccc1 (configuration not stated) | -10% | 0% | -11% | 4% | . | . | . | . | .
Cc1ccc(CSCC(=O)Nc2cc(S(=O)(=O)N3CCOCC3)ccc2OCC(F)(F)F)cc1 | -16% | 0% | ? | . | . | . | . | . | .
SMILES | A549 viability | Nrf2 ARE act | Nrf2 block | ELG1 repair inh | ELG1-Luc inh | ELG1 MMS Luc | ELG1 5-FU | ELG1 MMS viab | Cell viab unstim | others
CCCCNC(=O)C1(C)CCC(=O)N1C1CC1 (configuration not stated) | . | -1% | . | . | . | . | . | . | .
COc1cccc(CN(C)C(=O)c2cccc(S(=O)(=O)N3CCN(c4ccccc4)CC3)c2)c1 | . | 4% | . | . | . | . | . | . | .
CSc1ncnc2c1ncn2C1OC(CO)C(O)C1O (configuration not stated) | . | . | . | . | 0.04µM* | 2µM* | ? | ? | 0.56µM* | ELG1 FLuc counter=4%;FLuc biochem=-1%
Cc1ccc2cc(CN(CC3CCCO3)C(=S)Nc3ccccc3)c(=O)[nH]c2c1C (configuration not stated) | ? | 0% | ? | 4.6µM* | 4µM* | ? | ? | 0% | ?
CC(=O)C1CCC2C3CC=C4N(C)C(=O)CCC4(C)C3CCC12C (configuration not stated) | 2% | 0% | -6% | . | . | . | . | . | .
Cc1cc(NC(=O)c2cnn3c(C(F)F)cc(C4CC4)nc23)no1 | 12% | 0% | -9% | -10% | ? | -3% | -1% | -6% | -12% | ELG1 FLuc counter=1%;FLuc biochem=-5%

From PubChem
